Results from PubChem BioAssay (EPA / NIEHS).
Some structures have more than one record in an assay (separate samples or runs), and their calls can disagree. Activity calls are given as the source filed them. The calls were made as follows: active = hit-call score of the fitted dose curve at least 0.9, where 1 is the maximum; inactive = score below 0.9.

Experiments:
[1] = ATG_ISRE_CIS: Attagene CIS-FACTORIAL HepG2 Assay for human Interferon Regulatory Factor 1 (IRF1) binding to an Interferon-Stimulated Response Element (ISRE) (AID 2282948); conditions: HepG2 ISRE cis-reporter (Attagene), mRNA transcription readout; actives raise or lower the signal
How it was run: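 Signal reflects induction or loss of ISRE-linked reporter mRNA in transiently transfected HepG2 cells after a 24 h treatment, detected by fluorescent RT-PCR fragments on capillary electrophoresis and normalised to DMSO.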

[2] = ATG_M_32_CIS: Attagene CIS-FACTORIAL HepG2 Assay for M32 Transcription Factor (Internal Marker) (AID 2282949); conditions: HepG2 Attagene cis-factorial M32 reporter, mRNA; actives raise or lower the signal;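 also: background control marker of the multiplexed CIS panel rather than a real target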
How it was run: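 HepG2 human liver cells transiently transfected with cis-promoter-driven multiple reporter transcription units, dosed 24 h. Reporter mRNA quantified by RT-PCR, FAM-labelled primer extension, HpaI digest and capillary electrophoresis; bidirectional fit versus DMSO baseline.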

[3] = ATG_M_06_CIS: Attagene CIS-FACTORIAL HepG2 Assay for M06 Transcription Factor (Internal Marker) (AID 2282950); conditions: HepG2 Attagene CIS-FACTORIAL M06 internal marker reporter; actives raise or lower the signal
How it was run: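 HepG2 cells transiently transfected with cis-regulated multiple reporter transcription units were exposed to chemical for 24 h; reporter mRNA was quantified by RT-PCR, 6-FAM primer labelling, HpaI digestion and capillary electrophoresis, fitted bidirectionally against DMSO.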

[4] = molecular target: Hypoxia-inducible factor 1-alpha (Homo sapiens) (UniProt Q16665); experiment: ATG_HIF1a_CIS: Attagene CIS-FACTORIAL HepG2 Assay for human Hypoxia Inducible Factor 1 (HIF1A) (AID 2282951); conditions: HepG2 Attagene cis-factorial HIF1a reporter transcription; actives raise or lower the signal
How it was run: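 Endogenous-TF cis reporter readout, human HepG2 cells, 24 h incubation; mRNA detected via RT-PCR and capillary electrophoresis fluorescence; DMSO-normalised bidirectional fitting.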

[5] = molecular target: Heat shock factor protein 1 (Homo sapiens) (UniProt Q00613); experiment: ATG_HSE_CIS: Attagene CIS-FACTORIAL HepG2 Assay for human Heat Shock Transcription Factor 1 (HSE) (AID 2282953); conditions: HepG2 HSE cis-reporter, Attagene RNA transcription; actives raise or lower the signal
How it was run: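 HepG2 cells transiently transfected with multiple reporter transcription units under cis-regulatory promoter control, measuring endogenous transcription factor activity. After 24 h chemical exposure, reporter mRNA quantified by RT-PCR, fluorescent labelling, HpaI digestion and capillary electrophoresis; bidirectional fit versus DMSO.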

[6] = ATG_MRE_CIS: Attagene CIS-FACTORIAL HepG2 Assay for human Metal Responsive Element (MRE) (AID 2282954); conditions: HepG2 MRE cis-reporter transcription, Attagene multiplex; actives raise or lower the signal
How it was run: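 Endogenous MRE-dependent transcription read as reporter mRNA in transiently transfected human HepG2 cells at 24 h. RNA reverse-transcribed, PCR-amplified, labelled and resolved by capillary electrophoresis; gain or loss relative to DMSO.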

[7] = molecular target: Paired box protein Pax-6 (Homo sapiens) (UniProt P26367); experiment: ATG_Pax6_CIS: Attagene CIS-FACTORIAL HepG2 Assay for human Paired Box 6 (PAX6) (AID 2282956); conditions: HepG2 CIS-FACTORIAL PAX6 reporter transcription, RNA readout; actives raise or lower the signal
How it was run: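 Values derive from bidirectional curve fitting of reporter mRNA signal relative to DMSO. HepG2 cells bearing transfected cis-regulated MRTUs were exposed for 24 h; transcripts were read by RT-PCR and capillary electrophoresis.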

[8] = ATG_PXRE_CIS: Attagene CIS-FACTORIAL HepG2 Assay for human Pregnane X Receptor Element (PXRE) (AID 2282957); conditions: HepG2 Attagene CIS-FACTORIAL PXRE reporter, mRNA; actives raise or lower the signal
How it was run: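 Reporter transcripts under endogenous PXR-responsive cis-regulation quantified from total RNA of transfected HepG2 cells 24 h post-dosing, via RT-PCR with fluorescent primer extension and capillary electrophoresis. Gain or loss of signal fitted against DMSO baseline.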

[9] = ATG_PPRE_CIS: Attagene CIS-FACTORIAL HepG2 Assay for human Peroxisome Proliferator-activated Response Element (PPRE) (AID 2282958); conditions: HepG2 PPRE cis-element reporter, Attagene transcription factor profiling; actives raise or lower the signal
How it was run: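 After human HepG2 hepatoma cells were transiently transfected with cis-promoter reporter constructs, they were exposed to test chemicals for 24 hours. Reporter RNA was then reverse-transcribed, PCR-amplified, FAM-labeled, HpaI-digested and quantified by capillary electrophoresis.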

[10] = ATG_RORE_CIS: Attagene CIS-FACTORIAL HepG2 Assay for human RAR-related Orphan Receptor Element (RORE) (AID 2282959); conditions: HepG2 Attagene cis-factorial RORE reporter, mRNA; actives raise or lower the signal
How it was run: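 Measured here: transcript induction of a cis-regulated reporter in HepG2 cells transiently transfected via FuGene 6. After 24 h, RNA was processed by RT-PCR and fluorescent capillary electrophoresis; DMSO defined baseline activity.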

[11] = ATG_Sox_CIS: Attagene CIS-FACTORIAL HepG2 Assay for human SRY-box transcription factor (SOX) (AID 2282960); conditions: HepG2 Attagene cis-factorial SOX reporter, mRNA; actives raise or lower the signal
How it was run: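 Using transiently transfected HepG2 cells, reporter transcription driven by cis elements was assessed 24 h after dosing. Signal was fluorescence of capillary-separated RT-PCR products, with DMSO defining baseline activity.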

[12] = molecular target: Transcription factor Sp1 (Homo sapiens) (UniProt P08047); experiment: ATG_Sp1_CIS: Attagene CIS-FACTORIAL HepG2 Assay for human Specificity Protein 1 (Sp1) (AID 2282961); conditions: HepG2 Sp1 cis-reporter transcription, actives raise or lower the signal
How it was run: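 After transient transfection of HepG2 cells with cis-promoter reporter units and 24 h chemical treatment, reporter transcripts were quantified by RT-PCR and capillary electrophoresis fluorescence. Gain- and loss-of-signal fitted against DMSO.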

[13] = ATG_SREBP_CIS: Attagene CIS-FACTORIAL HepG2 Assay for human Sterol Regulatory Element Binding (SREBP) (AID 2282962); conditions: HepG2 Attagene cis-factorial SREBP reporter, mRNA; actives raise or lower the signal
How it was run: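 Values derive from bidirectional curve fitting with DMSO as baseline. The underlying measurement is reporter mRNA from cis-element-regulated units in transiently transfected HepG2, quantified by RT-PCR and capillary electrophoresis after 24 h exposure.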

[14] = molecular target: Signal transducer and activator of transcription 3 (Homo sapiens) (UniProt P40763); experiment: ATG_STAT3_CIS: Attagene CIS-FACTORIAL HepG2 Assay for human Signal Transducer and Activator of Transcription 3 (STAT3) (AID 2282963); conditions: HepG2, Attagene cis-factorial STAT3 reporter transcription; actives raise or lower the signal
How it was run: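 Readout is reporter transcript quantified by RT-PCR and capillary electrophoresis, with 6-FAM primer extension and HpaI digestion. Total RNA is taken 24 h after dosing transiently transfected HepG2 carrying cis-regulated reporter units. Bidirectional fit against DMSO.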

[15] = ATG_TA_CIS: Attagene CIS-FACTORIAL HepG2 Assay for human TA Basal Promoter (AID 2282964); conditions: HepG2 Attagene CIS-factorial TA basal promoter reporter; actives raise or lower the signal
How it was run: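 HepG2 cells transiently transfected with multiplexed cis-promoter reporter units, dosed 24 h. Reporter mRNA measured by RT-PCR, 6-FAM labelling, HpaI digestion and capillary electrophoresis; bidirectional fit versus DMSO baseline, serving as background control.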

[16] = ATG_TAL_CIS: Attagene CIS-FACTORIAL HepG2 Assay for human TAL Basal Promoter (AID 2282966); conditions: HepG2 Attagene cis-factorial TAL promoter reporter; actives raise or lower the signal;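 also: background control endpoint measuring basal TAL promoter reporter mRNA not a specific factor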
How it was run: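 Background-control endpoint: basal TAL promoter reporter transcripts in transiently transfected HepG2, measured 24 h after dosing. Read-out by RT-PCR with fluorescent primer extension and capillary electrophoresis; gain or loss of signal fitted relative to DMSO.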

[17] = ATG_TGFb_CIS: Attagene CIS-FACTORIAL HepG2 Assay for human Transforming Growth Factor (TGF) (AID 2282967); conditions: HepG2 Attagene CIS TGFb reporter, mRNA transcription; actives raise or lower the signal
How it was run: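 HepG2 cells transiently transfected with cis-promoter-driven multiplexed reporter units; 24 h compound exposure. Reporter mRNA measured by RT-PCR, 6-FAM labeling, HpaI digestion and capillary electrophoresis; bidirectional fit versus DMSO baseline.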

[18] = molecular target: Hepatocyte nuclear factor 6 (Homo sapiens) (UniProt Q9UBC0); experiment: ATG_HNF6_CIS: Attagene CIS-FACTORIAL HepG2 Assay for human Hepatocyte Nuclear Factor 6 (HNF6) (AID 2282952); conditions: HepG2 Attagene cis-factorial HNF6 reporter transcription; actives raise or lower the signal
How it was run: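 Endogenous factor activity read in transiently transfected HepG2 via promoter-regulated reporter transcripts. RNA harvested 24 h post-dosing, reverse-transcribed, PCR-amplified, FAM-labelled, HpaI-digested and resolved by capillary electrophoresis; fitted in both directions against DMSO.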

[19] = ATG_TCF_b_cat_CIS: Attagene CIS-FACTORIAL HepG2 Assay for human T-Cell-Factor with beta-catenin (TCF/b-cat) (AID 2282965); conditions: HepG2 TCF/beta-catenin cis-reporter transcription, actives raise or lower the signal
How it was run: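 Endogenous transcription factor activity is captured through cis-promoter reporter constructs transiently introduced into human HepG2 liver cells. Induced reporter mRNA is measured after 24 h and fitted bidirectionally relative to DMSO.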

[20] = ATG_PBREM_CIS: Attagene CIS-FACTORIAL HepG2 Assay for human Phenobarbital-responsive Enhancer Module (PBREM) (AID 2282955); conditions: HepG2 PBREM cis-reporter, Attagene multiplexed transcription; actives raise or lower the signal
How it was run: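 Readout: reporter mRNA, fluorescent RT-PCR fragments separated by capillary electrophoresis. System: HepG2 transiently transfected with cis-regulated reporter units. Exposure: 24 h. Analysis: bidirectional, DMSO baseline.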

Measured: AC50

Chain of Transcription factor Sp1 (Homo sapiens) (P08047 whole entry, looked up): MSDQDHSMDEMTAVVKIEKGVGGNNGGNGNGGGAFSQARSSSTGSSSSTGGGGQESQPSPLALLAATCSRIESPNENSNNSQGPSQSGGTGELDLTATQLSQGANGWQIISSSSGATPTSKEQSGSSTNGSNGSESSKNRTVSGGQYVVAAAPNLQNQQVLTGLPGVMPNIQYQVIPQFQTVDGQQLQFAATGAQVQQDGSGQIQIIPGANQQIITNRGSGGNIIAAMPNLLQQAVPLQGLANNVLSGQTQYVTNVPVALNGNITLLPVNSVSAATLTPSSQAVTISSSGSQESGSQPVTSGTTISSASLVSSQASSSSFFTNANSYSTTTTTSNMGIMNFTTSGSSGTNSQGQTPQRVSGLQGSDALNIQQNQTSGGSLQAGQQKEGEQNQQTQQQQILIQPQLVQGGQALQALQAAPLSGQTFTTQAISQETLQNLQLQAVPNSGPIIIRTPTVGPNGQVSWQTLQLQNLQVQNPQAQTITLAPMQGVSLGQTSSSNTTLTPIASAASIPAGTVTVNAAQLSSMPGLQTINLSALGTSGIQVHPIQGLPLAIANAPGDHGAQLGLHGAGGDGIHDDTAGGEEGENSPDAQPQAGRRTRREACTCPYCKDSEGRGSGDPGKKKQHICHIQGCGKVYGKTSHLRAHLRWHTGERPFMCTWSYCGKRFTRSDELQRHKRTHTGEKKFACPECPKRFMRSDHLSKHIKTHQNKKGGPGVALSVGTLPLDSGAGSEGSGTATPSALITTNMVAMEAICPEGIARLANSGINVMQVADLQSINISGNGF
Chain of Hypoxia-inducible factor 1-alpha (Homo sapiens) (Q16665 whole entry, looked up): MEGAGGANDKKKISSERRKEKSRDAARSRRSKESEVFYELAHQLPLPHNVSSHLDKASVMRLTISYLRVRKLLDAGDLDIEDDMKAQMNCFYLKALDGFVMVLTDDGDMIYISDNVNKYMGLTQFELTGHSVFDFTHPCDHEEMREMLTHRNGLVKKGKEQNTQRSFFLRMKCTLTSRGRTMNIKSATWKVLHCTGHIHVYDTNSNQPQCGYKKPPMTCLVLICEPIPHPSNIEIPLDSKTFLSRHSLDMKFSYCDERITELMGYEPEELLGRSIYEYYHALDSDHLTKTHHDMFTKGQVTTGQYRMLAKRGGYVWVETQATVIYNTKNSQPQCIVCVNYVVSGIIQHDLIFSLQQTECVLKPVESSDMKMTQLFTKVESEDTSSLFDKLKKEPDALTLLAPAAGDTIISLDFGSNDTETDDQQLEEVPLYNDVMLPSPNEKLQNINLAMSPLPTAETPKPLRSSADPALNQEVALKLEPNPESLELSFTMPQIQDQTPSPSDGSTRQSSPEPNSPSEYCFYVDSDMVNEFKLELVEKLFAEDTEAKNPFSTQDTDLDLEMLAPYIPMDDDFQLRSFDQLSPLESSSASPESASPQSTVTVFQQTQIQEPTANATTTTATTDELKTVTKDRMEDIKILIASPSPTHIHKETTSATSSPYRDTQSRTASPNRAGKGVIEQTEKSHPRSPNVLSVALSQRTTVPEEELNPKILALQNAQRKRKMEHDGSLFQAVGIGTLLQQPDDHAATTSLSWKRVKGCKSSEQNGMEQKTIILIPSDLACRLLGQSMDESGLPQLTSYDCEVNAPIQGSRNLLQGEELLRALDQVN
Chain of Heat shock factor protein 1 (Homo sapiens) (Q00613 whole entry, looked up): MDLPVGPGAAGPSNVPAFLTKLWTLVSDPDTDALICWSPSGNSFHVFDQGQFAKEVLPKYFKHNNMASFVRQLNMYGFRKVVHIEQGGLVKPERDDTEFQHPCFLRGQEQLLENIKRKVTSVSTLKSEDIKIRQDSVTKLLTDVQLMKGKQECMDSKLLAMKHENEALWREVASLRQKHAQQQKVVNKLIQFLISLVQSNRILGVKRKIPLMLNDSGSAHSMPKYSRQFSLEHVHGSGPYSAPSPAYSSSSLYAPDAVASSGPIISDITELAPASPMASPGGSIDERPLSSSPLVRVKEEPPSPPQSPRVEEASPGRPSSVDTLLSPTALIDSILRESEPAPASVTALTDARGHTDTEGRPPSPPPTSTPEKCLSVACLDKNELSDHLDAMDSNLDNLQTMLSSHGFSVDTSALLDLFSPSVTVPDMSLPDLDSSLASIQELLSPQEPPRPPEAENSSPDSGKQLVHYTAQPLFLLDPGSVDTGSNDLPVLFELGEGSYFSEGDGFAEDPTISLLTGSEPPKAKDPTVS
Chain of Signal transducer and activator of transcription 3 (Homo sapiens) (P40763 whole entry, looked up): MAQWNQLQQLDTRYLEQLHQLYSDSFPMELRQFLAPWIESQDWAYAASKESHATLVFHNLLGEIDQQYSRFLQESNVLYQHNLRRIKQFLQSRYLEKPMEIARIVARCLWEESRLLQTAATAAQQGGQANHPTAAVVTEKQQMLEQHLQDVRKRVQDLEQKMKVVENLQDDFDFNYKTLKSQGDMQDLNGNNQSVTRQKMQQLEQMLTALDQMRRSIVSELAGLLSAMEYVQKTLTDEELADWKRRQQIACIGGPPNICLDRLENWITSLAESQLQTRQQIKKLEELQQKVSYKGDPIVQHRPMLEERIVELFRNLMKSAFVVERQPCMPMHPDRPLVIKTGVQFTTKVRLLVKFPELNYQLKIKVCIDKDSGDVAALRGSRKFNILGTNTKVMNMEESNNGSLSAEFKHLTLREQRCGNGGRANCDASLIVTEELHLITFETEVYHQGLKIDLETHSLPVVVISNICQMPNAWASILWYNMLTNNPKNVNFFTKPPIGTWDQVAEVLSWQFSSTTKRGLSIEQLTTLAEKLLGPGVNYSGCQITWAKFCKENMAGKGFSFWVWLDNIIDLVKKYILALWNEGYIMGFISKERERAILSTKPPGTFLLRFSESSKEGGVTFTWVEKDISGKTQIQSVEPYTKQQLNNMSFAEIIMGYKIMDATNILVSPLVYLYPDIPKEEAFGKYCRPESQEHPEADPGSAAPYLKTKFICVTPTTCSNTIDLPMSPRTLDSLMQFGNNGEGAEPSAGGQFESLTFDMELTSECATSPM
Chain of Hepatocyte nuclear factor 6 (Homo sapiens) (Q9UBC0 whole entry, looked up): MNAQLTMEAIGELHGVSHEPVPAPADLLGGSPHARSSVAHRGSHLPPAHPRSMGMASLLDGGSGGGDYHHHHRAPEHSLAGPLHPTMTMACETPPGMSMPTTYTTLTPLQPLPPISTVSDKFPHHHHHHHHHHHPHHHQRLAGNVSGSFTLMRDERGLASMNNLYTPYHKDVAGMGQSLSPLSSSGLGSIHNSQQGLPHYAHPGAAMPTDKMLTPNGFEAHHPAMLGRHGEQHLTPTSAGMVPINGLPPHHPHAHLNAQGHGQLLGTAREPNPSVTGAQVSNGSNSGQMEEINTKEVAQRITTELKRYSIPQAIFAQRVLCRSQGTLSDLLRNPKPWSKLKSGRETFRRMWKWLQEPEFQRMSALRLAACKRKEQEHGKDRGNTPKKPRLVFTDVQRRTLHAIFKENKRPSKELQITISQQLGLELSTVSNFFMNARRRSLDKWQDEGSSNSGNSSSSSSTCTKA
Chain of Paired box protein Pax-6 (Homo sapiens) (P26367 whole entry, looked up): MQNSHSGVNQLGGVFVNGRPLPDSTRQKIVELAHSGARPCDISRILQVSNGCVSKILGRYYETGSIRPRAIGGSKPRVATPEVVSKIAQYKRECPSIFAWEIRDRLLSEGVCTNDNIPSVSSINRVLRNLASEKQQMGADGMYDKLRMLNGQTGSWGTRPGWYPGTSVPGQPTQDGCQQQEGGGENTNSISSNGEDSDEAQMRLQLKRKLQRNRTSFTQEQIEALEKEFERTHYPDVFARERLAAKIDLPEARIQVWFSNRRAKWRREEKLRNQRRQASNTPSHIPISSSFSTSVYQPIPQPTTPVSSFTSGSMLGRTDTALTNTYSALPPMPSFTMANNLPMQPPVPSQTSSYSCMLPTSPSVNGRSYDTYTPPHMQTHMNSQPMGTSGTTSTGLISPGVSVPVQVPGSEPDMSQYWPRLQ

c1ccc2sc(SNC3CCCCC3)nc2c1
active: [4] 100 µM | [5] 159 µM | [6] 119 µM | [7] 154 µM | [8] 27 µM | [12] 184 µM | [13] 148 µM | [17] 34.4 µM
not listed: [18] | [19] | [20]
inactive: all other assays above

Clc1cnc(Oc2ccc(Oc3ncc(Cl)cc3Cl)cc2)c(Cl)c1
active: [8] 9.96 µM
not listed: [1] | [4] | [7] | [12] | [20]
inactive: all other assays above

O=C(O)C1(c2ccc3c(c2)OC[C@H](Cc2ccc(-c4ccccc4)cc2)[C@H]3O)CCCC1
active: [6] 2.85 µM | [13] 5.92 µM
not listed: [1] | [7] | [16] | [20]
inactive: all other assays above

Nc1ccc(N)cc1
inactive: [2] | [3] | [4] | [18] | [6] | [7] | [8] | [10] | [11] | [12] | [13] | [14] | [15] | [17]
active: [4] 100 µM | [8] 33 µM | [17] 23.8 µM

CC(C)[C@@H](Nc1ccc(C(F)(F)F)cc1Cl)C(=O)OC(C#N)c1cccc(Oc2ccccc2)c1 (some centres not stated)
active: [20] 1.43 µM | [8] 0.693 µM
not listed: [1] | [12]
inactive: all other assays above

CNC(=O)CSP(=O)(OC)OC
not listed: [1] | [10] | [15]
inactive: all other assays above

Cc1cc(C(F)(C(F)(F)F)C(F)(F)F)ccc1NC(=O)c1cccc(I)c1C(=O)NC(C)(C)CS(C)(=O)=O
active: [8] 0.633 µM
not listed: [1] | [5] | [12] | [15] | [18]
inactive: all other assays above

ClCc1ccccc1Cl
active: [18] 100 µM | [5] 164 µM | [7] 100 µM | [8] 38.3 µM | [11] 120 µM
not listed: [1] | [9] | [12]
inactive: all other assays above

CNC(=O)O/N=C/C(C)(C)S(C)(=O)=O
not listed: [1] | [9] | [15] | [16]
inactive: all other assays above

FC(F)OCC(F)(F)C(F)(F)F
not listed: [1] | [9]
inactive: all other assays above

Oc1cc(Cl)c(Cl)cc1Cl
active: [6] 63 µM | [7] 54 µM | [8] 25.8 µM | [10] 46.2 µM | [13] 136 µM
not listed: [1] | [9] | [12] | [20]
inactive: all other assays above

OCCCCO
active: [8] 59 µM
not listed: [1] | [18]
inactive: all other assays above

O=c1[nH]c2ccccc2n1C1CCN(CCCC(c2ccc(F)cc2)c2ccc(F)cc2)CC1
active: [13] 3.71 µM
not listed: [1] | [4] | [5] | [9] | [20]
inactive: all other assays above

C#CCOC(=O)/C=C(C)/C=C/CC(C)CCCC(C)C (configuration not stated)
not listed: [1] | [9] | [15]
inactive: all other assays above
